This note sets out measurements from PubChem BioAssay (NCI).

The panel holds about 79,000 compounds, 15% with a hit somewhere; the sample as a whole holds those more often. Unmarked numbers belong to inactive results. The source made the active and inactive calls. Cut-off read from the data, not from the text of the source: active = growth inhibition above about 70%; inactive = the rest.

Test [1] in a line: NCI Yeast Anticancer Drug Screen. Data for the rad50 strain (AID 155).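 Note: 0% = growth of vehicle-only cultures of the same strain.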 Particulars: S. cerevisiae rad50 strain growth inhibition, hits give high values. The essentials:
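Inhibition values express reduced yeast growth in compound-treated cultures relative to vehicle-treated controls.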

The nature of test [2]: NCI Yeast Anticancer Drug Screen. Data for the mec2-1 strain (AID 157). To be noted: S. cerevisiae mec2-1 strain, hits give high values. An outline of the steps:
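Each compound was tested on mec2-1 yeast, a strain altered in DNA damage repair or cell cycle control. Growth inhibition is reported relative to vehicle.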

Test [3] is described as follows: NCI Yeast Anticancer Drug Screen. Data for the sgs1 mgt1 strain (AID 161).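 Note: 0% = growth of cultures given vehicle only.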 To be noted: S. cerevisiae sgs1 mgt1 strain, hits give high values. An outline of the steps:
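Mutant yeast exposed to compound; growth scored against vehicle-only wells.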

A short description of test [4]: NCI Yeast Anticancer Drug Screen. Data for the cln2 rad14 strain (AID 165).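 Note: 0% = growth equal to vehicle treated cultures.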 Particulars: S. cerevisiae cln2 rad14 strain, hits give high values. An outline of the steps:
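Test compounds were added to cln2 rad14 yeast cultures; inhibition of growth was then determined by comparison with vehicle treatment.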

Test [5] can be described thus: NCI Yeast Anticancer Drug Screen. Data for the bub3 strain (AID 167). To be noted: S. cerevisiae bub3 mutant strain, hits give high values. An outline of the steps: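 Steps: expose the mutant yeast strain to compound; grow alongside vehicle-treated cultures; measure growth; express inhibition against the vehicle cultures.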
A short description of test [6]: NCI Yeast Anticancer Drug Screen. Data for the mlh1 rad18 strain (AID 175). Particulars: S. cerevisiae mlh1 rad18 strain growth inhibition, hits give high values. The essentials:
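Inhibition values reflect reduced growth of mutant yeast versus vehicle-treated controls following compound exposure; the mutations affect DNA damage repair.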

Setting [7] is: at 5.0 µM (retest, dose inferred, filed as 0.5).
Where [8] appears, read: at 50.0 µM (retest, dose inferred, filed as 5.0).

In the case of `CSC(=S)NN=C1CCCC1`, the growth inhibition in test [1] (setting [7]) was 66%; in test [1] (setting [8]) it was 97% (active); in test [1] (at 50.0 µM) it was 87.5% (active); in test [2] (setting [7]) it was 57%; in test [2] (setting [8]) it was 98% (active); in test [2] (at 50.0 µM), 83.7% (active). Besides, the growth inhibition was 61% in test [3] (setting [7]); 97% (active) in test [3] (setting [8]); 89.9% (active) in test [3] (at 50.0 µM); 49% in test [4] (setting [7]); 98% (active) in test [4] (setting [8]); 57.8% in test [4] (at 50.0 µM). Further, the growth inhibition was 78% (active) in test [5] (setting [7]); 98% (active) in test [5] (setting [8]); 94.8% (active) in test [5] (at 50.0 µM); 58% in test [6] (setting [7]); 97% (active) in test [6] (setting [8]); 89.5% (active) in test [6] (at 50.0 µM).

As for `Cc1cc(C)n2nc(N)c(C#N)c2c1C#N`, the growth inhibition in test [1] (setting [7]) was -2%; in test [1] (setting [8]) it was 1%; in test [1] (at 50.0 µM), 17.2%; in test [2] (setting [7]), 1%; in test [2] (setting [8]), 0%; in test [2] (at 50.0 µM), 7.85%. For the same compound, the growth inhibition was 2% in test [3] (setting [7]); 8% in test [3] (setting [8]); 0.85% in test [3] (at 50.0 µM); -2% in test [4] (setting [7]); 2% in test [4] (setting [8]); 11.7% in test [4] (at 50.0 µM). In addition, the growth inhibition in test [5] (setting [7]) was -1%; in test [5] (setting [8]) it was -3%; in test [5] (at 50.0 µM), 47.7%; in test [6] (setting [7]), -1%; in test [6] (setting [8]), 7%; in test [6] (at 50.0 µM), 62%.

On to `O=C(O)c1ccc(CSc2ccc(Cl)cc2)cc1`, for which the growth inhibition in test [1] (setting [7]) was -4%; in test [1] (setting [8]), 0%; in test [1] (at 50.0 µM), 52%; in test [2] (setting [7]), -2%; in test [2] (setting [8]) it was 19%; in test [2] (at 50.0 µM), 10.4%. In addition, the growth inhibition is 11% in test [3] (setting [7]); 36% in test [3] (setting [8]); 51.3% in test [3] (at 50.0 µM); -7% in test [4] (setting [7]); -15% in test [4] (setting [8]); 36.7% in test [4] (at 50.0 µM). The growth inhibition is -6% in test [5] (setting [7]); 39% in test [5] (setting [8]); 18.7% in test [5] (at 50.0 µM); 0% in test [6] (setting [7]); 17% in test [6] (setting [8]); 71.3% (active) in test [6] (at 50.0 µM).

`Cc1cc(N(CCCOS(C)(=O)=O)CCCOS(C)(=O)=O)ccc1C=Nc1cc(Br)c(O)c(Br)c1`: the growth inhibition in test [1] (setting [7]) was -5%; in test [1] (setting [8]), 33%; in test [1] (at 50.0 µM), 41%; in test [2] (setting [7]) it was 36%; in test [2] (setting [8]) it was 7%; in test [2] (at 50.0 µM) it was 21.3%. Further, the growth inhibition in test [3] (setting [7]) was -3%; in test [3] (setting [8]), 27%; in test [3] (at 50.0 µM), 86.1% (active); in test [4] (setting [7]) it was -3%; in test [4] (setting [8]) it was -5%; in test [4] (at 50.0 µM), 4.8%. In addition, the growth inhibition is 0% in test [5] (setting [7]); 41% in test [5] (setting [8]); 34.8% in test [5] (at 50.0 µM); -2% in test [6] (setting [7]); 41% in test [6] (setting [8]); 68.4% in test [6] (at 50.0 µM).

Turning to `[CH3][Sn]1([CH3])[O]C(=O)CCN=Cc2c(ccc3ccccc23)[O][Sn]([CH3])([CH3])[O]C(=O)CCN=Cc2c(ccc3ccccc23)[O]1`, the growth inhibition in test [1] (setting [7]) is 57%; in test [1] (setting [8]) it was 98% (active); in test [1] (at 50.0 µM) it was 90.6% (active); in test [2] (setting [7]) it was 61%; in test [2] (setting [8]), 99% (active); in test [2] (at 50.0 µM), 92.8% (active). In addition, the growth inhibition in test [3] (setting [7]) is 82% (active); in test [3] (setting [8]), 99% (active); in test [3] (at 50.0 µM) it was 93% (active); in test [4] (setting [7]), 24%; in test [4] (setting [8]), 99% (active); in test [4] (at 50.0 µM), 91.7% (active). The growth inhibition in test [5] (setting [7]) is 84% (active); in test [5] (setting [8]) it was 98% (active); in test [5] (at 50.0 µM), 92.3% (active); in test [6] (setting [7]), 93% (active); in test [6] (setting [8]) it was 99% (active); in test [6] (at 50.0 µM) it was 89.8% (active).

For the compound `CS(=O)(=O)OCCN(CCOS(C)(=O)=O)c1ccc(C=Nc2cc(Br)c(O)c(Br)c2)c(Cl)c1`, the growth inhibition in test [1] (setting [7]) is 3%; in test [1] (setting [8]), 70% (active); in test [1] (at 50.0 µM), 67.7%; in test [2] (setting [7]), 29%; in test [2] (setting [8]), 39%; in test [2] (at 50.0 µM), 36.8%. For the same compound, the growth inhibition was 3% in test [3] (setting [7]); 80% (active) in test [3] (setting [8]); 82.5% (active) in test [3] (at 50.0 µM); 5% in test [4] (setting [7]); 45% in test [4] (setting [8]); 10.2% in test [4] (at 50.0 µM). Also, the growth inhibition in test [5] (setting [7]) is -3%; in test [5] (setting [8]), 96% (active); in test [5] (at 50.0 µM) it was 40.3%; in test [6] (setting [7]), 8%; in test [6] (setting [8]), 91% (active); in test [6] (at 50.0 µM) it was 85.8% (active).

Take `O=C1C(Cl)=C(Nc2ccc(S(=O)(=O)Nc3ccccn3)cc2)C(=O)c2ccccc21`: the growth inhibition was 99% (active) in test [1] (setting [7]); 99% (active) in test [1] (setting [8]); 99.3% (active) in test [1] (at 50.0 µM); 99% (active) in test [2] (setting [7]); 99% (active) in test [2] (setting [8]); 99.3% (active) in test [2] (at 50.0 µM). For the same compound, the growth inhibition in test [3] (setting [7]) is 96% (active); in test [3] (setting [8]), 99% (active); in test [3] (at 50.0 µM), 99.2% (active); in test [4] (setting [7]), 95% (active); in test [4] (setting [8]), 99% (active); in test [4] (at 50.0 µM) it was 99.2% (active). Moreover, the growth inhibition in test [5] (setting [7]) is 99% (active); in test [5] (setting [8]) it was 99% (active); in test [5] (at 50.0 µM) it was 98.7% (active); in test [6] (setting [7]), 90% (active); in test [6] (setting [8]), 99% (active); in test [6] (at 50.0 µM), 99.2% (active).

Take `COc1ccc2c(c1)sc(/C=C/c1ccc(O)c3ncccc13)[n+]2C`: the growth inhibition in test [1] (setting [7]) was 12%; in test [1] (setting [8]), 88% (active); in test [1] (at 50.0 µM), 92.3% (active); in test [2] (setting [7]), 49%; in test [2] (setting [8]), 92% (active); in test [2] (at 50.0 µM), 93.6% (active). The growth inhibition in test [3] (setting [7]) is -53%; in test [3] (setting [8]), 94% (active); in test [3] (at 50.0 µM), 92% (active); in test [4] (setting [7]) it was 3%; in test [4] (setting [8]), 86% (active); in test [4] (at 50.0 µM), 90.3% (active). Also, the growth inhibition in test [5] (setting [7]) was 19%; in test [5] (setting [8]), 86% (active); in test [5] (at 50.0 µM) it was 89.9% (active); in test [6] (setting [7]), 62%; in test [6] (setting [8]), 92% (active); in test [6] (at 50.0 µM), 92.4% (active).
